According to PubChem BioAssay (Tox21):
Results filed as inconclusive are left out. Where a call stands in place of a potency, no number is given. Values without a mark were called inactive. Active and inactive are the calls of the source. Calls follow the shape of the dose curve; as a rule, active = well fitted activation curve with a large enough effect in the repeat runs; inconclusive = weak or mixed curves, or effect the other way; inactive = no such curve, though single readings can be large or run the other way.

Experiment: qHTS assay to identify small molecule agonists of the retinoic acid receptor (RAR) signaling pathway (AID 1159553)
Conditions: C3RL4 RARE luciferase reporter, agonist, 6 h; series mostly up to 73.3 µM
Description: National Center for Advancing Translational Sciences [NCATS] NIH Chemical Genomics Center [NCGC] U.S. Environmental Protection Agency [EPA] National Institutes of Environmental Health Sciences [NIEHS] National Toxicology Program [NTP] Assay overview: All-trans Retinoic acid (atRA) is the potent natural metabolite of retinol and plays an important role in normal embryonic development and maintenance of cellular phenotype in adult animals. atRA is the activating ligand for the retinoic acid receptors (RARs) which form heterodimers with retinoid X receptors (RXRs) on the retinoic acid response element (RARE). Through activation of the RAR/RXRs nuclear receptors, atRA regulates the transcription of a large number of protein-coding genes and regulatory RNAs. Intracellular levels of atRA are controlled by the retinol signaling pathway (RSP) that regulates the biosynthesis and catabolism of atRA to maintain physiological levels. Chemicals that interfere with the RSP can cause abnormal intracellular levels of atRA and therefore are potential developmental toxicants. To assess compounds for the potential adverse effect on embryonic development through interfering with retinol signaling, a cell-based RARE luciferase reporter gene assay was used. C3RL4 cell line (OARSA/CFSAN/FDA, Laurel, MD) was used to screen Tox21 10K compound library for identifying activators of the RSP.
Assay Protocol Summary: C3RL4 cells were seeded at 1,000/well in 5 uL of assay medium into white solid 1,536-well tissue culture plates (Greiner Bio-One North America Inc. Monroe, NC) using a Multidrop Combi (Thermo Scientific, Waltham, MA) dispenser. After incubation at 37 C and 5% CO2 for an overnight, 23 nL of compounds dissolved in DMSO, positive control or DMSO only were transferred by a Pintool station (Kalypsys, San Diego, CA). After 6 hr incubation at 37 C and 5% CO2, 5 uL of Amplite Luciferase reagent (AAT Bioquest Inc. Sunnyvale, CA) was added to each assay plate using a Flying Reagent Dispenser (FRD) (Aurora Discovery, San Diego, CA). Luminescence was quantified on a ViewLux plate reader (PerkinElmer, Waltham, MA) after 30 min incubation at room temperature.
Potency is read from the fitted curve at half-maximal effect.

| Compound | Potency | activation |
| --- | --- | --- |
| Oc1cccc(Cl)c1Cl | inactive | – |
| C[C@@H]1CC2=CC(=O)CC[C@@H]2[C@H]2CC[C@@]3(C)[C@@H](CC[C@]3(C)O)[C@@H]21 | inactive | – |
| CCOC(=O)CCN(SN(C)C(=O)Oc1cccc2c1OC(C)(C)C2)C(C)C | inactive | – |
| O=C(Cl)c1ccccc1F | inactive | – |
| COC(=O)C(C)N(C(=O)c1ccco1)c1c(C)cccc1C (stereo not given) | inactive | – |
| O=[N+]([O-])C(Br)Br | inactive | – |
| COC(=O)c1cc(Oc2ccc(Cl)cc2Cl)ccc1[N+](=O)[O-] | inactive | – |
| O=c1[nH]c(Cl)c(Cl)cc1Cl | inactive | – |
| CC(C)(C)c1ccc(OP(=O)(Oc2ccccc2)Oc2ccccc2)cc1 | inactive | – |
| Brc1cccc(-c2ccccc2)c1 | inactive | – |
| CCOP(=O)(Sc1ccccc1)Sc1ccccc1 | inactive | – |
| O=P(Cl)(Cl)Cl | inactive | – |
| c1ccc2nc(N3CCNCC3)ccc2c1 | inactive | – |
| CC(C)N(C(=O)SC/C(Cl)=C/Cl)C(C)C | inactive | – |
| Oc1cc(Cl)cc(Cl)c1 | inactive | – |
| CC(C)[C@@H](Nc1ccc(C(F)(F)F)cc1Cl)C(=O)OC(C#N)c1cccc(Oc2ccccc2)c1 (stereo not given in full) | inactive | – |
| O=NN(CCO)CCO | inactive | – |
| c1ccc2c(c1)cc1ccc3cccc4ccc2c1c34 | 11.1 µM (active) | – |
| CC1(C)[C@H](/C=C2\CCSC2=O)[C@@H]1C(=O)OCc1coc(Cc2ccccc2)c1 | inactive | – |
| ClC(Cl)C(Cl)(Cl)Cl | inactive | – |

| Compound | Potency | activation |
| --- | --- | --- |
| Oc1cc(Cl)c(Cl)c(Cl)c1Cl | inactive | – |
| O=[N+]([O-])[O-].[Tl+] | inactive | – |
| CCCCCCCc1ccc(O)cc1 | 8.63 µM (active) | – |
| CC#C[C@]1(O)CC[C@H]2[C@@H]3C[C@H](C)C4=CC(=O)CC[C@]4(C)[C@H]3CC[C@@]21C | inactive | – |
| O=C(N[C@@H]1N=C(c2ccccc2F)c2cccc3c2N(CC3)C1=O)c1cc2ccccc2[nH]1 | inactive | – |
| O=C(CCCCl)c1ccc(F)cc1 | 26.6 µM (active) | – |
| CCC1COC(Cn2cncn2)(c2ccc(Cl)cc2Cl)O1 (stereo not given) | inactive | – |
| c1csc(-c2ccc(-c3cccs3)s2)c1 | 1.72 µM (active) | – |
| CC[N+]1(CC)CCC(OC(=O)C(O)(c2ccccc2)c2ccccc2)C1 (stereo not given) | inactive | – |
| Oc1ccc2[nH]cc(CCCCN3CC=C(c4ccccc4)CC3)c2c1 | inactive | – |
| CC(Cc1ccc(O)cc1)NCC(O)c1cc(O)cc(O)c1 (stereo not given) | inactive | – |
| COP(=O)(OC)O/C(=C\Cl)c1cc(Cl)c(Cl)cc1Cl | inactive | – |
| CC(C)Br | inactive | – |
| ClCBr | inactive | – |
| CCCCC(CC)COC(=O)c1ccccc1C(=O)OCC(CC)CCCC (stereo not given) | inactive | – |
| CCC1(CC)C(=O)N=C(O)NC1=O | inactive | – |
| CSC(=O)c1c(C(F)F)nc(C(F)(F)F)c(C(=O)SC)c1CC(C)C | inactive | – |
| CN(C)CCc1c[nH]c2ccccc12 | inactive | – |
| Clc1c(Cl)c(Cl)c(Cl)c(Cl)c1Cl | – | -1.82% [at 8.36 µM] |
| CCCN | inactive | – |
